Results taken from PubChem BioAssay (NCI).
Compounds without any hit were thinned out: in the full panel of roughly 83,000, 20% have a hit.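 The test compound was applied at a single concentration to cells in 96-well plates for 48 hours, and percent growth was recorded.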 Unmarked numbers belong to inactive results. Activity calls are given as the source filed them. How the source made its calls: active means growth percent below 10; inactive means the rest.

Columns and labels:
Test in all cases: NCI-60 one-dose screen, 48 h (100 = growth as untreated, 0 = no growth, -100 = all killed)
Settings in all cases: 10 µM unless noted
SR leukemia = test system: SR leukemia
RPMI-8226 leukemia = test system: RPMI-8226 leukemia
OVCAR-8 ovarian = test system: OVCAR-8 ovarian
OVCAR-5 ovarian = test system: OVCAR-5 ovarian
OVCAR-4 ovarian = test system: OVCAR-4 ovarian
SK-OV-3 ovarian = test system: SK-OV-3 ovarian
IGROV1 ovarian = test system: IGROV1 ovarian
OVCAR-3 ovarian = test system: OVCAR-3 ovarian
HS 578T breast = test system: HS 578T breast
NCI/ADR-RES ovarian = test system: NCI/ADR-RES ovarian
T-47D breast = test system: T-47D breast
BT-549 breast = test system: BT-549 breast
MDA-MB-435 melanoma = test system: MDA-MB-435 melanoma
SW-620 colon = test system: SW-620 colon
MCF7 breast = test system: MCF7 breast
HCT-116 colon = test system: HCT-116 colon
HCC-2998 colon = test system: HCC-2998 colon
KM12 colon = test system: KM12 colon

SMILES	growth (SR leukemia)	growth (RPMI-8226 leukemia)	growth (OVCAR-8 ovarian)	growth (OVCAR-5 ovarian)	growth (OVCAR-4 ovarian)	growth (SK-OV-3 ovarian)	growth (IGROV1 ovarian)	growth (OVCAR-3 ovarian)	growth (HS 578T breast)	growth (NCI/ADR-RES ovarian)	growth (T-47D breast)	growth (BT-549 breast)	growth (MDA-MB-435 melanoma)	growth (SW-620 colon)	growth (MCF7 breast)	growth (HCT-116 colon)	growth (HCC-2998 colon)	growth (KM12 colon)
Cc1cc(N[C@@H]2CCC[C@H](Nc3ccnc4cc(Cl)ccc34)C2)nc(N2CCCCCC2)n1	-57.4% (active)	-52.2% (active)	-43% (active)	-15.8% (active)	-5.16% (active)	-51.9% (active)	-45.5% (active)	-58.8% (active)	-46.8% (active)	-39.8% (active)	-41.8% (active)	-87.9% (active)	-91.7% (active)	-76.5% (active)	-63.1% (active)	-88.6% (active)	-83.7% (active)	-39% (active)
C#Cc1cccc(NC(=O)c2ccccc2NC(=O)C=C)c1	101% [8.25 µM]	66.9% [8.25 µM]	91.4% [8.25 µM]	113% [8.25 µM]	100% [8.25 µM]	99.2% [8.25 µM]	101% [8.25 µM]	104% [8.25 µM]	89.9% [8.25 µM]	103% [8.25 µM]	76.6% [8.25 µM]	102% [8.25 µM]	103% [8.25 µM]	109% [8.25 µM]	82.4% [8.25 µM]	102% [8.25 µM]	104% [8.25 µM]	97.8% [8.25 µM]
Clc1ccc2c(NCCCCNc3nc(N4CCOCC4)nc4ccccc34)ccnc2c1	-18.9% (active)	-32.2% (active)	9.88% (active)	64.8%	-13.1% (active)	64.5%	44.9%	-71.2% (active)	91.8%	55.6%	8.21% (active)	107%	14.1%	14.9%	33.3%	-7.74% (active)	58.3%	33.4%
Cc1cc(N2CCOCC2)nc(N[C@@H]2CCC[C@H](Nc3ccnc4cc(Cl)ccc34)C2)n1	-36.9% (active)	-45.6% (active)	5.36% (active)	49.4%	35.5%	64.4%	26.4%	22.6%	-11.1% (active)	18.2%	-56.6% (active)	26%	-83% (active)	-1.97% (active)	5.31% (active)	-6.15% (active)	11.2%	20.6%
COc1cccc(/C=N/NC(=O)c2ccccc2Nc2ccnc(C(F)(F)F)c2)c1O	30.3%	-18.8% (active)	19.7%	20.7%	27.9%	8.06% (active)	4.92% (active)	43.2%	44.9%	6.84% (active)	17.6%	25.8%	31.9%	31.9%	3.13% (active)	12.8%	51.2%	38.8%
COc1nc2c(c(=O)n1C)CN(Cc1ccccc1)C=N2	98.7%	86.6%	96.7%	105%	116%	87.3%	93.7%	105%	113%	113%	67.1%	-4.81% (active)	117%	99.6%	101%	107%	113%	98.9%
Oc1cccc(-c2nc(N3CCOCC3)c3c4c(sc3n2)CCCC4)c1	70.3%	61%	51.9%	82.7%	45.9%	30.6%	3.92% (active)	56.9%	10.2%	52.1%	9.18% (active)	45.4%	59.7%	63.3%	42%	66.5%	81.9%	62.6%
CN1CCN(CCCOc2cccc3nc(Nc4cc(Cl)cc(Cl)c4)ccc23)CC1	-30.2% (active)	-14.8% (active)	51.4%	3.71% (active)	42.7%	90.2%	42.8%	26.3%	37.5%	6.46% (active)	-25.3% (active)	65%	-46.5% (active)	-66.6% (active)	-80.3% (active)	-26.6% (active)	30.2%	-71.9% (active)
